Experimental data taken from ChEMBL document CHEMBL3988442, “University of Dundee, Small-Polar-MMV Screening Library” (2021).
About 950 (1.4%) of roughly 69,000 compounds showed an effect of 50% or more. The full list was thinned out, with strong results kept by preference.

These molecules were tested on Mycobacterium tuberculosis (assay: Cornell M. t heat shock assay; note: in the data most compounds retested in dose-response had high values).
Format: functional, organism-based
Design: dose or concentration left out as unconfirmed

| SMILES | Percent Effect |
| --- | --- |
| CCn1nc(C)cc1C(=O)N1C[C@H]2CCC[C@@]2(COc2ccccn2)C1.O=C(O)C(F)(F)F | -22.73% |
| CC(C)NC(=O)N1CCc2ncc(CN3CCOCC3)n2CC1.O=C(O)C(F)(F)F | -16.24% |
| COCCNc1nc2c(c(NCCc3cccs3)n1)CCNCC2 | 55.02% |
| Cc1ccc(CN2C[C@@H](OCc3ccccn3)[C@H]3COC[C@H]32)o1.O=C(O)C(F)(F)F.O=C(O)C(F)(F)F | 4.099% |
| CC1CCN(C(=O)[C@@H]2C[C@@H]3CCN(Cc4nccs4)C[C@H]3O2)CC1.O=C(O)C(F)(F)F | 11.99% |
| CN(C)C(=O)c1cn2cc(-c3ccccc3Cl)n(CC3CC3)c(=O)c2n1 | 22.72% |
| CC(C)N(C)Cc1cn2c(n1)CN(C(=O)Cc1ccccc1)CC2.O=C(O)C(F)(F)F | -8.481% |
| COc1ccc(-c2nc(CN3CCCC(OC)C3)c(C)o2)c(F)c1 (stereo not drawn) | 93.73% |
| COc1ccc(OC)c(CN(Cc2ccco2)Cc2[nH]cnc2C)c1.O=C(O)CC(O)(CC(=O)O)C(=O)O | -22.22% |
| O=C1CCCC2=C1C(c1ccccc1F)Nc1nonc1N2 (stereo not drawn) | -20.35% |
| O=C(O)C(F)(F)F.O=C(O)C(F)(F)F.O=S(=O)(c1cccnc1)N1C[C@H]2CCC[C@@]2(COc2ccccn2)C1 | -13.75% |
| Cl.c1cncc(CNc2cncc(C3CCCN3)n2)c1 (stereo not drawn) | -18.35% |
| O=C(O)C(F)(F)F.O=C(c1cccc(O)c1)N1CCC2(CCN2c2ncccn2)C1 (stereo not drawn) | 1.113% |
| CCc1cc(N(C)Cc2ccnc(C)c2)n2nc(C)c(C)c2n1 | 28.31% |
| Cc1cc(C(F)(F)F)nc(CCNC(C)Cn2nc(C)cc2C)n1 (stereo not drawn) | 1.181% |
| Cc1nc(CN2CCc3ncnc(-c4ccc(F)cc4)c3CC2)cs1.O=C(O)C(F)(F)F | -9.802% |
| Cc1nc(C)n(CC2CCCN2Cc2cn3ccccc3n2)n1 (stereo not drawn) | -6.655% |
| COCCCNC(=O)c1cn(C(C)(C)C)c2ncccc12 | 50.28% |
| CO[C@@H]1CCN(Cc2cccs2)[C@@H]2CN(Cc3ccncc3)C[C@@H]21.O=C(O)C(F)(F)F.O=C(O)C(F)(F)F.O=C(O)C(F)(F)F | 42.16% |
| CN1CCCC2(CCN(Cc3cncn3C3CCCCC3)C2)C1=O (stereo not drawn) | 13.88% |

| SMILES | Percent Effect |
| --- | --- |
| Clc1cc(CN2CCCC(Cn3cncn3)C2)c2ncccc2c1 (stereo not drawn) | -4.966% |
| CC(C)N(C)C[C@H]1C[C@@H]2CN(Cc3ccco3)C[C@@H]2O1.O=C(O)C(F)(F)F.O=C(O)C(F)(F)F | -4.4% |
| CCCc1nc(N(C)CCc2noc(C(C)C)n2)c2cnn(C)c2n1 | -6.302% |
| O=CO.c1nc(CN2CCCC(Cc3ccc(NC4CCCC4)nn3)C2)c[nH]1 (stereo not drawn) | 20.05% |
| O=C(NC1CCCN(c2ccc(OC(F)F)cc2)C1)c1cnccn1 (stereo not drawn) | 27.97% |
| O=C(NC1CCCC1)c1nc2c(o1)CN(CCO)C2 | 51.46% |
| C=C/C=c1\c(=C/C)oc2c(NCc3ccccc3)ncnc12 | -0.4342% |
| CCn1cc(NC(=O)CN2C(=O)CC(C)(C)c3ccccc32)cn1 | 52.7% |
| N#CC1CCCN(c2nc(-c3ccccc3)nc3c2CCNCC3)C1 (stereo not drawn) | -9.181% |
| Cc1noc(C)c1CCC(=O)NCCc1cccs1 | 11.5% |
| Cn1ncc2c(NCCC34CCCN3CCC4)nc(C3CCCC3)nc21 | 90.62% |
| CCOCC1CN(CC2CC2)Cc2nn(CC3CC3)cc21.O=C(O)C(F)(F)F (stereo not drawn) | 0.05869% |
| Cc1cc(N(C)Cc2ccsc2)n2nc(C)c(C)c2n1 | 86.91% |
| Fc1ccc2[nH]c(C3CCCN3CCCn3cccn3)nc2c1 (stereo not drawn) | -23.88% |
| Cc1ccc(CN2CCc3c(COCC4CC4)nn(C)c3C2)s1.O=C(O)C(F)(F)F | -29.84% |
| CC(C)Cc1cc(NC(=O)c2ccccn2)n(C)n1 | 64.59% |
| O=C(CCN1CCC(C(=O)c2cc(F)ccc2F)CC1)NC1CC1 | -9.281% |
| CNC(=O)CNCc1c[nH]nc1-c1cc2ccccc2o1.Cl | 4.817% |
| COc1ccc(CN2CCC3(CC2)CCN(CCN(C)C)C3=O)cc1.O=C(O)C(F)(F)F.O=C(O)C(F)(F)F | -10.28% |
| CCn1ccc(-c2cc(NCCCOc3cccc(C)c3)nc(C)n2)n1 | 104.2% |

| SMILES | Percent Effect |
| --- | --- |
| O=C(Cc1ccccn1)N1CCN2C[C@H](Oc3cncnc3)C[C@H]2C1.O=C(O)C(F)(F)F.O=C(O)C(F)(F)F | 3.514% |
| CC(=O)Nc1nc(C(=O)NCc2ccc(N3CCCC3)nc2)cs1 | -13.06% |
| Cc1cc(N(C)Cc2noc(C)n2)n2nc(C)c(C)c2n1 | 0.3178% |
| CCN(CC)CCn1c(NC(=O)c2scnc2C)nc2ccccc21 | 46.93% |
| Cc1nc(N)ncc1C(=O)N1CCCC(CCc2ccc(F)cc2)C1 (stereo not drawn) | -19.18% |
| CNC(=O)N1C[C@H]2C[C@H](C(=O)Nc3cccnc3)[C@@H](C1)O2.O=C(O)C(F)(F)F | -3.973% |
| Br.O=C(O)c1csc(NCCc2ccccc2)n1 | 78.91% |
| CCOCC1CN(C(=O)c2cc(C)oc2C)Cc2c1cnn2C.O=C(O)C(F)(F)F (stereo not drawn) | 38.21% |
| CN(C)C(=O)COCC1CN(Cc2ccco2)Cc2ncn(C)c21.O=C(O)C(F)(F)F.O=C(O)C(F)(F)F (stereo not drawn) | 31.48% |
| Cc1csc(CCNCc2cnc3c(c2)c(C)nn3C)n1.Cl | 6.139% |
| Cc1cnn(CCNCc2csc(-c3ccc4c(c3)OCO4)n2)c1 | 93.68% |
| CN(C)c1ncc2c(c1C(=O)O)CCN(Cc1ccco1)C2.O=C(O)C(F)(F)F.O=C(O)C(F)(F)F | 10.22% |
| O=C(NC1CC1)[C@@]12CCO[C@@H]1CCN(Cc1ccc3c(c1)OCO3)C2.O=C(O)C(F)(F)F | 3.117% |
| Cc1ncc2c(n1)C1(CCN(C(=O)C3CC3)CC1)OCC2.Cl | 6.327% |
| CN(C)CC(=O)N1CCC2(CC1)CN(c1ccsc1)C(=O)CO2.O=C(O)C(F)(F)F | -14.58% |
| Cc1cc(-c2nccs2)nc(C2CCN(Cc3ccncc3)CC2)n1.Cl | -12.67% |
| Cc1sc2nc(CCN)nc(N3CCN(S(C)(=O)=O)CC3)c2c1C | 12.46% |
| NC1(c2nc(-c3ccccc3)cc(=O)[nH]2)CCCCC1 | 0.6123% |
